# Test results published in PubChem BioAssay (Tox21).
# Values joined by “and” are separate entries in the source; they are usually repeats but may differ in a detail not shown here. Equal entries are not always repeated. A number with no mark means an inactive call. Results filed as inconclusive are left out. A call without a number means that no potency is given here. Active and inactive are the calls of the source. Unless noted, the call rests on the fitted dose curve; in most records, active means well fitted curve in the direction sought with a large enough effect in the repeat runs; inconclusive means weak or mixed curves; inactive means no such curve, though single readings can be large; an effect the other way counts as inactive or inconclusive.
# Columns and labels:
# [1] = qHTS assay to identify small molecule antagonists of the estrogen receptor alpha (ER-alpha) signaling pathway using the BG1 cell line in the presence of 0.1 nM 17-beta-estradiol - cell viability counter screen (AID 1259241); further: nearly all actives have a fitted effect of over 40% in size
# In short: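 VM7Luc4E2 cells (endogenous full-length ER-alpha, 4xERE-luciferase), cultured 5 days in charcoal-stripped serum, exposed to compounds with 0.1 nM 17beta-estradiol (final) for 22 hr at 37C. Viability read in same wells as live-cell protease fluorescence after 30 min.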
# [2] = qHTS assay to identify small molecule antagonists of the androgen receptor (AR) signaling pathway using the MDA cell line in the presence of 0.5 nM R1881 - cell viability counter screen (AID 1259242); further: nearly all actives have a fitted effect of over 45% in size
# In short: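 R1881 at 0.5 nM final stimulated MDA-kb2 cells during 16 hr compound treatment at 37C. Cytotoxicity read: CellTiter-Fluor fluorescence after 30 min.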
# [3] = target: Androgen receptor (Homo sapiens) (UniProt P10275); assay: qHTS assay to identify small molecule antagonists of the androgen receptor (AR) signaling pathway using the MDA cell line in the presence of 0.5 nM R1881 (AID 1259243); further: nearly all actives have a fitted effect of over 50% in size; further: potency means the concentration at half of the fitted maximal effect
# Androgen receptor (Homo sapiens), sequence (P10275 whole entry, looked up): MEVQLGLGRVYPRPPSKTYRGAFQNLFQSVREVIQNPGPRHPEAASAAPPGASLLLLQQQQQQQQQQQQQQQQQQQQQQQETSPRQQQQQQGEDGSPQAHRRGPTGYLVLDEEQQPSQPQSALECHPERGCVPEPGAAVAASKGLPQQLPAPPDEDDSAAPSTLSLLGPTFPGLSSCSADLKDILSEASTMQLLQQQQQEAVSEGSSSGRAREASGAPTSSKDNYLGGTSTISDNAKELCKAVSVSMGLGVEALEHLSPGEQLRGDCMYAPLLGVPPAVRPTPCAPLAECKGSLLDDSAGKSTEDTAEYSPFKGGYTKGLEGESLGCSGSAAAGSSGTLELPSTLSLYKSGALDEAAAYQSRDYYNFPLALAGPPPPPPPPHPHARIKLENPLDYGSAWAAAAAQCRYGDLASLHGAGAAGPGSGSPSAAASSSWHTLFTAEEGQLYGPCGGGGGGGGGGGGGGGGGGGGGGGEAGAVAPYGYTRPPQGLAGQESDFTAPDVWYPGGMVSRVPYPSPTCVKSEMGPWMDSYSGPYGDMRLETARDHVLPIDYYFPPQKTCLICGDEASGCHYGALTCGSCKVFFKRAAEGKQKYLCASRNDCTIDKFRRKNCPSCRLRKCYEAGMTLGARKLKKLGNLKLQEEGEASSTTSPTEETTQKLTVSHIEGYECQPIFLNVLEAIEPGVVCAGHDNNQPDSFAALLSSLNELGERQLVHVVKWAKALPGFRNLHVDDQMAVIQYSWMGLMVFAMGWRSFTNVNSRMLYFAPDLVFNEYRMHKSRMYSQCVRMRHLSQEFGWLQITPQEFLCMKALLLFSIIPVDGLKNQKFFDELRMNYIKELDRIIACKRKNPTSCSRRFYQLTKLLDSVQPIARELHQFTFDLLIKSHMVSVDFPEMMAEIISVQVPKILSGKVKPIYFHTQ
# In short: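 We exposed MDA-kb2 cells to compounds under 0.5 nM R1881 stimulation for 16 hr at 37C and quantified MMTV-driven luciferase by luminescence.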
# [4] = target: Estrogen receptor (Homo sapiens) (UniProt P03372); assay: qHTS assay to identify small molecule antagonists of the estrogen receptor alpha (ER-alpha) signaling pathway using the BG1 cell line in the presence of 0.1 nM 17-beta-estradiol (AID 1259244); further: nearly all actives have a fitted effect of over 50% in size; further: potency means the concentration at half of the fitted maximal effect
# Estrogen receptor (Homo sapiens), sequence (P03372 whole entry, looked up): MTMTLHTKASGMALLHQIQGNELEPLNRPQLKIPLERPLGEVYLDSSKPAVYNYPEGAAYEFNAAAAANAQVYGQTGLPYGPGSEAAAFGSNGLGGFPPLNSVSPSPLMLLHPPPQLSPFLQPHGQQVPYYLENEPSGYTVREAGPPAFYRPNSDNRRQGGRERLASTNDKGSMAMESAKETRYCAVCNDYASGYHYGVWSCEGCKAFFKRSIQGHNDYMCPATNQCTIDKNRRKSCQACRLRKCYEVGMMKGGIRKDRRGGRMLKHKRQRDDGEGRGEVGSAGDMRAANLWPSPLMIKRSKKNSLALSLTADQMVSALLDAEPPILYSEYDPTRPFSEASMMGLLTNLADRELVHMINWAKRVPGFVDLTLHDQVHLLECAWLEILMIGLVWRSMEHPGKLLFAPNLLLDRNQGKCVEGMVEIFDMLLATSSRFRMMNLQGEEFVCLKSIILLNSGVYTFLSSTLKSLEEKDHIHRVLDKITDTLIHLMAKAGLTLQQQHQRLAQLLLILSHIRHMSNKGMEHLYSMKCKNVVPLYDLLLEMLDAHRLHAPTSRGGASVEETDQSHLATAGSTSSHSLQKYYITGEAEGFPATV
# In short: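 VM7Luc4E2; 4xERE-luciferase; 0.1 nM E2 final; 22 h co-incubation, 37C; ONE-Glo luminescence after 30 min at room temperature.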
# [5] = qHTS assay to identify small molecule HDAC inhibitors (AID 1259364);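 further: wild-type HCT-116 cells with endogenous class I/II HDAC activity; top concentration of the series differs between compounds; nearly all actives have a fitted effect of over 45% in size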
# In short: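 Relative class I and II HDAC activity is taken from the luminogenic signal in HCT-116 cells, with compound exposure 2 hr and reagent development 30 min at room temperature.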
# [6] = qHTS assay to identify small molecule HDAC inhibitors - cell viability counter screen (AID 1259365); further: series mostly up to about 92 µM; nearly all actives have a fitted effect of over 50% in size
# In short: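 Wild-type HCT-116 cells, 1,500/well, cultured overnight, then compound-treated 2 h at 37 C. Viability measured as ATP luminescence with CellTiter-Glo after 30 min at room temperature.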
# [7] = qHTS assay to identify small molecule agonists of the sonic hedgehog signaling (Shh) pathway - cell viability counter screen (AID 1259366); further: nearly all actives have a fitted effect of over 50% in size; further: potency means the concentration at half of the fitted maximal effect
# In short: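 NIH/3T3-derived Gli1-Luc reporter cells, 2,000 per well, received compound after 4 h and were treated about 23 h at 37C. Viability measured in the same wells by CellTiter-Fluor fluorescence after 1 h.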
# [8] = qHTS assay to identify small molecule agonists of the sonic hedgehog signaling (Shh) pathway (AID 1259368; calls by dose curve;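 further: NIH/3T3-derived 3T3Gli1-Luc cells carrying a stable Gli1-driven firefly luciferase reporter; series mostly up to about 92 µM; nearly all actives have a fitted effect of over 15% in size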)
# In short: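 Mouse fibroblast (NIH/3T3) reporter cells with stably integrated Gli1-Luc were treated 24 hr with compound; firefly luciferase luminescence served as the read-out.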
# [9] = qHTS assay to identify small molecule phospholipidosis (PLD) inducers (AID 1259344; active means well fitted curve in the direction sought with a large enough effect; an effect the other way counts as inactive or inconclusive)
# In short: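 HepG2 cells grown on collagen I take up LipidTOX Red while exposed to compound for 24 h; after fixation they are imaged at 20x and pit metrics are extracted.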
# [10] = qHTS assay to identify small molecule antagonists of the sonic hedgehog signaling (Shh) pathway - cell viability counter screen (AID 1259367); further: nearly all actives have a fitted effect of over 55% in size
# In short: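 After a 4 hr settling period, 3T3 Gli1-Luc cells were treated with DMSO-dissolved chemicals and conditioned medium, kept 24 hr at 37C in 5% CO2, and assayed for viability by CellTiter-Fluor fluorescence following 1 hr reagent incubation.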
smiles,measurement,setting,value
Nc1c(Cl)c(F)nc(OCC(=O)O)c1Cl,outcome,[1],inactive
same,Potency,[2],inactive
same,Potency,[3],inactive
same,Potency,[4],inactive
same,Potency,[5],inactive
same,outcome,[6],inactive
same,Potency,[7],inactive
same,outcome,[8],inactive
Cc1ccc(S(=O)(=O)N[C@@H](CCCCN)C(=O)CCl)cc1,outcome,[1],inactive
same,Potency,[2],inactive
same,Potency,[3],inactive
same,Potency,[9],inactive
same,Potency,[5],inactive
same,outcome,[6],inactive
same,Potency,[7],inactive
same,outcome,[8],inactive
CCC1(c2ccccc2)CCC(=O)NC1=O (configuration not stated),outcome,[1],inactive
same,Potency,[2],inactive
same,Potency,[3],inactive
same,Potency,[9],inactive
same,Potency,[5],inactive
same,outcome,[6],inactive
same,Potency,[7],inactive
same,Potency,[10],inactive
same,outcome,[8],inactive
[O-][Br+2]([O-])O,outcome,[1],inactive
same,Potency,[2],inactive
same,Potency,[3],inactive
same,Potency,[4],inactive
same,Potency,[5],inactive
same,outcome,[6],inactive
same,Potency,[7],inactive
same,Potency,[10],inactive
same,outcome,[8],inactive
CCOP(=S)(OCC)SCCl,outcome,[1],inactive
same,Potency,[2],inactive
same,Potency,[3],inactive
same,Potency,[4],inactive
same,Potency,[5],inactive
same,outcome,[6],inactive
same,Potency,[7],inactive
same,Potency,[10],inactive
CN(C)C(=O)Oc1cc(OC(=O)N(C)C)cc(C(O)CNC(C)(C)C)c1 (configuration not stated),outcome,[1],inactive
same,Potency,[2],inactive
same,Potency,[3],inactive
same,Potency,[4],inactive
same,Potency,[9],inactive
same,Potency,[5],inactive
same,outcome,[6],inactive
same,Potency,[7],inactive
same,Potency,[10],inactive
same,outcome,[8],inactive
C[C@H]1CCCC(=O)CCC/C=C/c2cc(O)cc(O)c2C(=O)O1,outcome,[1],inactive
same,Potency,[2],inactive
same,Potency,[3],20.9 µM (active)
same,Potency,[4],23.4 µM (active) and 25.2 µM (active)
same,Potency,[5],inactive
same,outcome,[6],inactive
same,Potency,[7],20.9 µM (active)
same,outcome,[8],inactive
COC[C@@H](NC(C)=O)C(=O)NCc1ccccc1,outcome,[1],inactive
same,Potency,[2],inactive
same,Potency,[3],inactive
same,Potency,[5],inactive
same,outcome,[6],inactive
same,Potency,[7],inactive
same,outcome,[8],inactive
COC(=O)c1ccc(CBr)cc1,outcome,[1],inactive
same,Potency,[2],inactive
same,Potency,[3],inactive
same,Potency,[4],inactive
same,outcome,[6],inactive
same,Potency,[7],inactive
same,Potency,[10],inactive
same,outcome,[8],inactive
CCOC(=O)NC(C)(C)Cc1ccc(Cl)cc1,outcome,[1],inactive
same,Potency,[2],inactive
same,Potency,[4],inactive
same,PLD induction,[9],18.3% [at 1.53 µM]
same,Potency,[5],inactive
same,outcome,[6],inactive
same,Potency,[7],inactive
same,Potency,[10],inactive
Cn1c(CCCC(=O)O)nc2cc(N(CCCl)CCCl)ccc21,outcome,[1],inactive
same,Potency,[2],inactive
same,Potency,[4],inactive
same,Potency,[9],inactive
same,Potency,[5],inactive
same,outcome,[6],inactive
same,Potency,[7],inactive
same,Potency,[10],inactive
same,outcome,[8],inactive
O=C(Cl)CCl,outcome,[1],inactive
same,Potency,[2],inactive
same,Potency,[4],inactive
same,Potency,[5],inactive
same,outcome,[6],inactive
same,Potency,[7],inactive
same,Potency,[10],inactive
CC1N=C(N)OC1c1ccccc1 (configuration not stated),outcome,[1],inactive
same,Potency,[2],inactive
same,Potency,[4],inactive
same,Potency,[9],inactive
same,Potency,[5],inactive
same,outcome,[6],inactive
same,Potency,[7],inactive
same,outcome,[8],inactive
CC(C)(N)Cc1ccc(Cl)cc1,outcome,[1],inactive
same,Potency,[2],inactive
same,Potency,[4],inactive
same,Potency,[9],inactive
same,Potency,[5],inactive
same,outcome,[6],inactive
same,Potency,[7],inactive
same,Potency,[10],inactive
COc1cccc(C=O)c1,outcome,[1],inactive
same,Potency,[2],inactive
same,Potency,[4],inactive
same,Potency,[5],inactive
same,outcome,[6],inactive
same,Potency,[7],inactive
same,Potency,[10],inactive
N#CN,outcome,[1],inactive
same,Potency,[2],inactive
same,Potency,[4],inactive
same,Potency,[9],inactive
same,Potency,[5],inactive
same,outcome,[6],inactive
same,Potency,[7],inactive
same,Potency,[10],inactive
CC(C)(C)c1cc(O)ccc1O,outcome,[1],inactive
same,Potency,[2],inactive
same,Potency,[4],inactive
same,Potency,[9],inactive
same,Potency,[5],inactive
same,outcome,[6],inactive
same,Potency,[7],inactive
same,outcome,[8],inactive
O=C(NC(O)C(Cl)(Cl)Cl)NC(O)C(Cl)(Cl)Cl (configuration not stated),outcome,[1],inactive
same,Potency,[2],inactive
same,Potency,[4],inactive
same,Potency,[9],inactive
same,Potency,[5],inactive
same,outcome,[6],inactive
same,Potency,[7],inactive
same,outcome,[8],inactive
Cc1ccc2c(c1)C1CN(C)CCC1N2 (configuration not stated),"activity change, negative = cytotoxicity",[1],-3.08% [at 19 µM]
same,"viability change, negative = cytotoxic",[2],-1.32% [at 19 µM]
same,"activity change, negative = inhibition",[4],-0.7% [at 19 µM]
same,Potency,[9],inactive
same,"activity change, negative = inhibition",[5],-0.403% [at 19 µM]
same,"activity change, negative = cytotoxicity",[6],1.1% [at 19 µM]
same,"viability change, negative = cytotoxic",[7],-5.79% [at 19 µM]
same,activity change,[8],0.824% [at 18.9 µM]
ClCC1CO1 (configuration not stated),outcome,[1],inactive
same,Potency,[2],inactive
same,Potency,[4],inactive
same,Potency,[9],inactive
same,Potency,[5],inactive
same,outcome,[6],inactive
same,Potency,[7],inactive
same,outcome,[8],inactive
Cc1ccc(Cl)c(O)c1,outcome,[1],inactive
same,Potency,[2],inactive
same,Potency,[4],inactive
same,Potency,[9],inactive
same,Potency,[5],inactive
same,outcome,[6],inactive
same,Potency,[7],inactive
same,Potency,[10],inactive
same,outcome,[8],inactive
CCC(C(N)=O)N1CCCC1=O (configuration not stated),outcome,[1],inactive
same,Potency,[2],inactive
same,Potency,[4],inactive
same,Potency,[9],inactive
same,Potency,[5],inactive
same,outcome,[6],inactive
same,Potency,[7],inactive
same,Potency,[10],inactive
same,outcome,[8],inactive
O=C/C=C/c1ccco1,outcome,[1],inactive
same,Potency,[2],inactive
same,Potency,[3],inactive
same,Potency,[5],inactive
same,outcome,[6],inactive
same,Potency,[7],inactive
same,outcome,[8],inactive
CCCN1CCC[C@@H]2Cc3[nH]ncc3C[C@H]21,outcome,[1],inactive
same,Potency,[2],inactive
same,Potency,[4],inactive
same,Potency,[9],inactive
same,Potency,[5],inactive
same,outcome,[6],inactive
same,Potency,[7],inactive
same,Potency,[10],inactive
same,outcome,[8],inactive
O=c1[nH]oc2c1CCNC2,outcome,[1],inactive
same,Potency,[2],inactive
same,Potency,[4],inactive
same,Potency,[9],inactive
same,Potency,[5],inactive
same,outcome,[6],inactive
same,Potency,[7],inactive
same,Potency,[10],inactive
same,outcome,[8],inactive
O=S1(=O)OCCO1,outcome,[1],inactive
same,Potency,[2],inactive
same,Potency,[3],inactive
same,Potency,[5],inactive
same,outcome,[6],inactive
same,Potency,[7],inactive
same,outcome,[8],inactive
